Measured values reported in PubChem BioAssay (NCATS).
Records with an inconclusive call do not appear. Where a call stands in place of a potency, no number is given. Unmarked numbers belong to inactive results. Activity calls are given as the source filed them. The call rests on the fitted dose curve; in most records, active means well fitted inhibition curve with a large enough effect; inconclusive means small, poorly fitted or top-dose-only effect; inactive means flat fitted curve, though single readings scatter.

test: P-glycoprotein substrates identified in KB-8-5-11 adenocarcinoma cell line, qHTS therapeutic library screen (AID 1346987); settings: KB-8-5-11 (P-gp overexpressing) viability, CellTiter-Glo, 72 h; series mostly up to 44.5 µM; further: nearly all actives have a fitted effect of over 65% in size
Procedure, shortened: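 Luminescence from CellTiter-Glo, read 5 min after addition, quantified survival of KB-8-5-11 (P-gp-overexpressing) cells exposed to compounds for 72 h. AC50 was derived from concentration-response curves.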
Potency means the concentration at half of the fitted maximal effect.

**Q.** With COc1cc(/C=N\NC(=O)c2ccc3c(c2)OCO3)ccc1OCc1ccccc1 as the compound, how does the Potency read?
**A.** inactive

**Q.** For C=C(C)[C@@H]1CC=C(COC(=O)NC(=O)c2ncn3c(=O)n(C)nnc23)CC1, which Potency is on record?
**A.** inactive

**Q.** For Cn1c(SCC(=O)N2CCC[C@H]2C(=O)Nc2ccccc2-c2ccccc2)nc2ccccc21, which Potency is on record?
**A.** inactive

**Q.** With CC1CCC(=O)CC(SCC(O)C(=O)O)CCC(=O)O1 (stereo not drawn) as the compound, how does the Potency read?
**A.** inactive

**Q.** For NC(=O)N1CCC(CC(=O)N2CCC(C3c4ncc(Br)cc4CCc4cc(Cl)cc(Br)c43)CC2)CC1 (stereo not drawn), which Potency is on record?
**A.** 18.4 µM (active)

**Q.** Which Potency does the source give for CCc1cc2c(cc1CC)CC(NCC(O)c1ccc(O)c3[nH]c(=O)ccc13)C2 (stereo not drawn) here?
**A.** inactive

**Q.** Which Potency does the source give for O=C(O)c1cccc(-c2ccc(-c3cn(C(=O)N4CCCCC4Cc4ccccc4)nn3)cc2)c1 (stereo not drawn) here?
**A.** inactive

**Q.** With CNC(=O)c1ccc2c(c1)CCO[C@H]2CCN1CCN(c2ccc(OC)cc2)CC1 as the compound, how does the Potency read?
**A.** inactive

**Q.** With COc1cc(N2CCC(N)CC2)ccc1Nc1ncc(Cl)c(-c2c[nH]c3ccccc23)n1 as the compound, how does the Potency read?
**A.** 4.11 µM (active)

**Q.** With CC(C)(C)c1ccc(C(=O)Nc2cc(Cl)c(Br)cc2C(=O)O)cc1 as the compound, how does the Potency read?
**A.** 10.3 µM (active)

**Q.** For O=C(Nc1ccc(-c2ccnc(Nc3ccc(N4CCOCC4)cc3)n2)cc1)C1CCCN1 (stereo not drawn), which Potency is on record?
**A.** 14.6 µM (active)

**Q.** For COC(=O)C1=CO[C@@H](O[C@@H]2O[C@H](CO)[C@@H](O)[C@H](O)[C@H]2O)[C@H]2[C@@H]1C=C[C@]21C=C([C@H](C)OC(=O)/C=C/c2ccc(O)cc2)C(=O)O1, which Potency is on record?
**A.** 4.32 µM (active)

**Q.** With Cc1cc(C)c(S(=O)(=O)n2cc(C)cc2C)c(C)c1 as the compound, how does the Potency read?
**A.** inactive

**Q.** For O=C(CSc1nc2ccccc2c(=O)n1-c1ccccc1)Nc1ccc2c(c1)CCC2, which Potency is on record?
**A.** inactive

**Q.** For C/C=C(\C)C(=O)OC1C(C)C2(O)C(C=C(CO)CC3(O)C(=O)C(C)=CC32)C2C(C)(C)C12OC(C)=O (stereo not drawn), which Potency is on record?
**A.** inactive

**Q.** With CC(C)(C)NC(=O)[C@H]1CC[C@H]2[C@@H]3CC[C@H]4NC(=O)CC[C@]4(C)[C@H]3CC[C@]12C as the compound, how does the Potency read?
**A.** inactive

**Q.** Which Potency does the source give for COc1c2c(c(C)c3c1C(=O)OC3)O[C@@]1(C)C[C@@H](OC(C)=O)[C@]34O[C@](OC)(CC[C@]3(C)[C@H]1C2)OC4(C)C here?
**A.** inactive

**Q.** With C=C1C(=O)O[C@@H]2[C@H]1CC(=O)[C@H](C)[C@@](O)(C(=O)/C=C/C)[C@H]2OC(=O)C(C)CC (stereo partly drawn) as the compound, how does the Potency read?
**A.** 5.7 µM (active)

**Q.** With COc1ccc(C#Cc2ccc(C(=O)N3CCC[C@@H](O)C3)c(F)c2)cc1 as the compound, how does the Potency read?
**A.** inactive

**Q.** For O=C(c1ccc(OC(F)F)c(C#Cc2ccccn2)c1)N1Cc2cccnc2C1, which Potency is on record?
**A.** inactive

**Q.** For Cc1cc(OCCCS(C)(=O)=O)cc(C)c1-c1cccc(COc2ccc(C3=CC(=O)NS3=O)cc2)c1 (stereo not drawn), which Potency is on record?
**A.** inactive

**Q.** Which Potency does the source give for Cc1sc2c(c1C)C(c1ccc(Cl)cc1)=N[C@H](CC(=O)NCCCCNC(=O)COc1cccc3c1C(=O)N([C@H]1CCC(=O)NC1=O)C3=O)c1nnc(C)n1-2 here?
**A.** inactive

**Q.** Which Potency does the source give for Cc1nnc(C[C@@H]2C=C(c3ccc(Cl)cc3)c3ccccc3-n3c(C)nnc32)o1 here?
**A.** 2.59 µM (active)

**Q.** With CCn1c(=O)c(-c2ccc(-c3cncs3)cc2Cl)cc2cnc(Nc3ccc(N4CCN(C)CC4)cc3)nc21 as the compound, how does the Potency read?
**A.** 18.4 µM (active)

**Q.** With C=C(CCC1C(C)(O)CCC2C(C)(C)C(O)CCC12C)C(O)CO (stereo not drawn) as the compound, how does the Potency read?
**A.** inactive

**Q.** With CC(C)n1c(=O)c(C(=O)NC2CC3CCC(C2)N3C[C@@H](O)CN(C)S(C)(=O)=O)cc2ccccc21 (stereo partly drawn) as the compound, how does the Potency read?
**A.** inactive

**Q.** For CCC(C)C(C(=O)OCC[N+](C)(CC)CC)c1ccccc1 (stereo not drawn), which Potency is on record?
**A.** inactive

**Q.** With CC(=O)OC(C)(C)/C=C/C(=O)C(C)(O)C1C(O)CC2(C)C3CC=C(C(C)(C)C(=O)O)C(CC(=O)O)C3(C)C(=O)CC12C (stereo not drawn) as the compound, how does the Potency read?
**A.** inactive

**Q.** Which Potency does the source give for CCCC1(CCC)CCC2(CCN(CCCN(CC)CC)C2)CC1 here?
**A.** 2.31 µM (active)

**Q.** Which Potency does the source give for CC(=O)O[C@H]1[C@H](O)C[C@@]2(C)C(CC[C@]3(C)C2CC=C2C4CC(C)(C)CC[C@]4(C(=O)O)CC[C@]23C)C1(C)C (stereo partly drawn) here?
**A.** inactive

**Q.** Which Potency does the source give for C=C1/C(=C/C=C2\CCC[C@]3(C)[C@@H]([C@@H](C)OCCC(O)(CC)CC)CC[C@@H]23)C[C@@H](O)C[C@@H]1O here?
**A.** inactive

**Q.** Which Potency does the source give for CC1OC2OC(=O)C3(C)CC4C5(CO5)C5=CC(=O)OC(C)(C)C5=CC(=O)C4(C)C(C1=O)C23 (stereo not drawn) here?
**A.** inactive

**Q.** With CCC/C=C/C(=O)O[C@H]1CC(C)(C)CC2[C@@]13[C@H](O)C[C@]1(C)[C@@]2(CCC2[C@@]4(C)CC[C@H](O[C@@H]5O[C@H](C(=O)O)[C@@H](O)[C@H](O[C@@H]6O[C@H](CO)[C@H](O)[C@H](O)[C@H]6O[C@@H]6O[C@@H](C)[C@H](O)[C@@H](O)[C@H]6O[C@@H]6OC[C@](O)(CO)[C@H]6O)[C@H]5O[C@@H]5O[C@H](CO)[C@H](O)[C@H](O)[C@H]5O)C(C)(C)C4CC[C@]21C)O[C@H]3O (stereo partly drawn) as the compound, how does the outcome read?
**A.** inactive [at 9.29 µM]

**Q.** With CC1(C)Oc2ncnc(N)c2N=C1c1ccc(C23CCC(CC(=O)O)(CC2)CC3)cc1 as the compound, how does the Potency read?
**A.** inactive

**Q.** For CCOC(=O)N1c2ccc(C(F)(F)F)cc2C(N(Cc2cc(C(F)(F)F)cc(C(F)(F)F)c2)C(=O)OC)CC1CC (stereo not drawn), which Potency is on record?
**A.** inactive

**Q.** For Cn1ncc(Cl)c1-c1cc(C(=O)N[C@H](CN)Cc2cccc(F)c2)sc1Cl, which Potency is on record?
**A.** 18.4 µM (active)

**Q.** With CCC(C)(OC(C)=O)C(=O)O[C@H]1[C@H](OC(C)=O)[C@]2(CO)[C@H](O)[C@H](O)[C@]3(C)C(=CCC4[C@@]5(C)CC[C@H](O[C@@H]6O[C@H](C(=O)O)[C@@H](O)[C@H](O[C@@H]7OC[C@H](O)[C@H](O[C@@H]8OC[C@H](O)[C@H](O)[C@H]8O)[C@H]7O)[C@H]6O[C@@H]6O[C@H](CO)[C@@H](O)[C@H](O)[C@H]6O)C(C)(C)C5CC[C@]43C)[C@@H]2CC1(C)C (stereo partly drawn) as the compound, how does the activity change, negative = cytotoxicity read?
**A.** -29% [at 9.29 µM]

**Q.** With C/C=C(/C)C(=O)OC1C=C2C3C(C)C(C)C(OC(=O)C(C)C(C)O)CC3(C)CCC2(C)C2(C)CC(OC(C)=O)C3C(C)(C)C(O)C(=O)CC3(C)C12 (stereo not drawn) as the compound, how does the Potency read?
**A.** inactive
